Activity calls are given as the source filed them. The calls were made as follows: active = hit-call score of the fitted dose curve at least 0.9, where 1 is the maximum; inactive = score below 0.9.
How the values were obtained:
[1] = read-out: Human Leukocyte Antigen - DR isotype (HLADR), HLA-DRA (gene 3122); test: BSK_BE3C_HLADR: BioMAP Diversity Plus: BE3C Assay for Human Leukocyte Antigen - DR isotype (HLADR) Biomarker Activity (AID 2283032); conditions: primary human bronchial epithelial cells; actives raise or lower the signal
Procedure, shortened: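 BioMAP BE3C format: human bronchial epithelium, 24 h compound treatment, ELISA detection of HLA-DR, with bidirectional analysis relative to DMSO.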

[2] = read-out: Vascular cell adhesion molecule 1 (VCAM1), VCAM1 (gene 7412); test: BSK_4H_VCAM1: BioMAP Diversity Plus: 4H Assay for Vascular cell adhesion molecule 1 (VCAM1) Biomarker Activity (AID 2283033); conditions: primary human endothelial cells (HUVEC); actives raise or lower the signal
Procedure, shortened: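 In this human endothelial (HUVEC) system, biomarker ELISA was run 24 h after compound addition, and total protein in parallel wells was assessed by SRB at 560 nm; DMSO served as negative control.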

[3] = read-out: Interferon-gamma inducible Protein 10 (IP10), CXCL10 (gene 3627); test: BSK_BE3C_IP10: BioMAP Diversity Plus: BE3C Assay for Interferon-gamma inducible Protein 10 (IP10) Biomarker Activity (AID 2283034); conditions: primary human bronchial epithelial cells; actives raise or lower the signal
Procedure, shortened: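 BE3C cells (human bronchial epithelial, primary); 24 h exposure; ELISA for IP-10; DMSO-referenced bidirectional fit.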

[4] = read-out: Monokine induced gamma interferon (MIG), CXCL9 (gene 4283); test: BSK_BE3C_MIG: BioMAP Diversity Plus: BE3C Assay for Monokine induced gamma interferon (MIG) Biomarker Activity (AID 2283035); conditions: primary human bronchial epithelial cells; actives raise or lower the signal
Procedure, shortened: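 hu bronchial epithelial 1° cells, 24 h cpd; MIG by ELISA; bidirectional fit, DMSO = baseline.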

[5] = read-out: Transforming growth factor beta 1 (TGFb1), TGFB1 (gene 7040); test: BSK_BE3C_TGFb1: BioMAP Diversity Plus: BE3C Assay for Transforming growth factor beta 1 (TGFb1) Biomarker Activity (AID 2283036); conditions: primary human bronchial epithelial cells; actives raise or lower the signal
Procedure, shortened: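 TGF-b1 measured via ELISA, 24 h after chemical dosing of human bronchial epithelial cells (BE3C). Overt cytotoxicity assessed in parallel by SRB (0.1%, TCA-fixed, 560 nm); analysis bidirectional relative to DMSO.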

[6] = read-out: Plasminogen activator inhibitor-1 (PAI1), SERPINE1 (gene 5054); test: BSK_BE3C_PAI1: BioMAP Diversity Plus: BE3C Assay for Plasminogen activator inhibitor-1 (PAI1) Biomarker Activity (AID 2283037); conditions: primary human bronchial epithelial cells; actives raise or lower the signal
Procedure, shortened: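 In this multiplexed primary-cell system, bronchial epithelial cells receive test chemical and are sampled at 24 h. PAI-1 is read by ELISA, with DMSO serving as negative control for bidirectional fitting.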

[7] = read-out: urokinase plasminogen activator (uPA), PLAU (gene 5328); test: BSK_BE3C_uPA: BioMAP Diversity Plus: BE3C Assay for urokinase plasminogen activator (uPA) Biomarker Activity (AID 2283038); conditions: primary human bronchial epithelial cells; actives raise or lower the signal
Procedure, shortened: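 Human primary bronchial epithelial cells were exposed to chemical for 24 h, then uPA levels were measured by ELISA. Responses were fitted bidirectionally against DMSO as negative control and baseline. Parallel SRB staining of total protein gauged overt cytotoxicity.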

[8] = read-out: Urokinase-type plasminogen activator receptor (uPAR), PLAUR (gene 5329); test: BSK_BE3C_uPAR: BioMAP Diversity Plus: BE3C Assay for Urokinase-type plasminogen activator receptor (uPAR) Biomarker Activity (AID 2283039); conditions: primary human bronchial epithelial cells; actives raise or lower the signal
Procedure, shortened: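 Chemically treated human bronchial epithelial cells (lung primary) are assayed for uPAR by ELISA after 24 h, with data fitted in both directions using DMSO as negative control.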

[9] = read-out: Interleukin-6 (IL6), IL6 (gene 3569); test: BSK_CASM3C_IL6: BioMAP Diversity Plus: CASM3C Assay for Interleukin-6 (IL6) Biomarker Activity for (AID 2283040); conditions: primary human coronary artery smooth muscle cells; actives raise or lower the signal
[10] = read-out: Tissue plasminogen activator (tPA), PLAT (gene 5327); test: BSK_BE3C_tPA: BioMAP Diversity Plus: BE3C Assay for Tissue plasminogen activator (tPA) Biomarker Activity (AID 2283041); conditions: primary human bronchial epithelial cells; actives raise or lower the signal
Procedure, shortened: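 Using human lung primary bronchial epithelial cells, tPA was measured by ELISA 24 h after dosing; data fitted relative to DMSO.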

[11] = read-out: Interleukin-8 (IL8), CXCL8 (gene 3576); test: BSK_CASM3C_IL8: BioMAP Diversity Plus: CASM3C Assay for Interleukin-8 (IL8) Biomarker Activity (AID 2283042); conditions: primary human coronary artery smooth muscle cells; actives raise or lower the signal;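 also: IL-8 protein level quantified by ELISA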
[12] = read-out: Human Leukocyte Antigen - DR isotype (HLADR), HLA-DRA (gene 3122); test: BSK_CASM3C_HLADR: BioMAP Diversity Plus: CASM3C Assay for Human Leukocyte Antigen - DR isotype (HLADR) Biomarker Activity (AID 2283043); conditions: primary human coronary artery smooth muscle cells; actives raise or lower the signal;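 also: cell-surface HLA-DR protein level quantified by ELISA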
[13] = read-out: Macrophage colony-stimulating factor (MCSF), CSF1 (gene 1435); test: BSK_CASM3C_MCSF: BioMAP Diversity Plus: CASM3C Assay for Macrophage colony-stimulating factor (MCSF) Biomarker Activity (AID 2283044); conditions: primary human coronary artery smooth muscle cells; actives raise or lower the signal;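 also: M-CSF protein amount quantified by ELISA after 24 h exposure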
[14] = read-out: Low-density lipoprotein receptor (LDLR), LDLR (gene 3949); test: BSK_CASM3C_LDLR: BioMAP Diversity Plus: CASM3C Assay for Low-density lipoprotein receptor (LDLR) Biomarker Activity (AID 2283045); conditions: primary human coronary artery smooth muscle cells; actives raise or lower the signal;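 also: LDLR protein level on the cell surface quantified by ELISA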
[15] = read-out: Monocyte Chemoattractant Protein-1 (MCP1), CCL2 (gene 6347); test: BSK_CASM3C_MCP1: BioMAP Diversity Plus: CASM3C Assay for Monocyte Chemoattractant Protein-1 (MCP1) Biomarker Activity (AID 2283046); conditions: primary human coronary artery smooth muscle cells; actives raise or lower the signal;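 also: MCP-1 level quantified by ELISA 24 h after dosing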
[16] = BSK_CASM3C_Proliferation: Cell Proliferation Assessment in the BioMAP Diversity Plus: CASM3C Assay (AID 2283047); conditions: primary human coronary artery smooth muscle cells;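 also: sulforhodamine B total protein stain as relative cell number at 560 nm; sub-confluent cells exposed 48 h before staining; fitted both ways against DMSO so gain or loss of cell number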
[17] = read-out: Monokine induced gamma interferon (MIG), CXCL9 (gene 4283); test: BSK_CASM3C_MIG: BioMAP Diversity Plus: CASM3C Assay for Monokine induced gamma interferon (MIG) Biomarker Activity (AID 2283048); conditions: primary human coronary artery smooth muscle cells; actives raise or lower the signal
[18] = read-out: serum amyloid A (SAA), SAA1 (gene 6288); test: BSK_CASM3C_SAA: BioMAP Diversity Plus: CASM3C Assay for serum amyloid A (SAA) Biomarker Activity (AID 2283049); conditions: primary human coronary artery smooth muscle cells; actives raise or lower the signal;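 also: SAA protein level quantified by ELISA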
[19] = BSK_CASM3C_SRB: Viability Assessment in the BioMAP Diversity Plus: CASM3C Assay (AID 2283050); conditions: primary human coronary artery smooth muscle cells;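 also: total protein by SRB staining as cytotoxicity measure in parallel cultures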
[20] = read-out: Vascular endothelial growth factor receptor 2 (Homo sapiens) (UniProt P35968); test: BSK_4H_VEGFRII: BioMAP Diversity Plus: 4H Assay for Vascular endothelial growth factor receptor 2 (VEGFR2) Biomarker Activity (AID 2283031); conditions: primary human endothelial cells (HUVEC); actives raise or lower the signal;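 as to AC50: cell-surface VEGFR2 protein level quantified by ELISA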
Procedure, shortened: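 Primary human umbilical vein endothelial cells in the BioMAP 4H system were dosed with test chemical, and 24 h later VEGFRII was measured by ELISA. Activity was fitted bidirectionally against DMSO as negative control and baseline.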

Measured: AC50

CC(=O)[O][Hg][c]1ccccc1
active: [1] 0.355 µM | [2] 2.37 µM | [3] 0.94 µM | [4] 2.01 µM | [5] 0.148 µM | [6] 1.42 µM | [7] 1.06 µM | [8] 1.8 µM | [9] 3.56 µM | [10] 0.537 µM | [11] 3.6 µM | [12] 0.58 µM | [13] 0.816 µM | [14] 0.148 µM | [15] 0.394 µM | [16] 0.148 µM | [17] 2.05 µM | [18] 0.47 µM | [19] 0.148 µM

COP(=S)(OC)Oc1ccc(Sc2ccc(OP(=S)(OC)OC)cc2)cc1
active: [1] 8.14 µM | [2] 30.2 µM | [3] 18.2 µM | [10] 10 µM
inactive: all other assays above

COC(=O)Cc1ccccc1
not listed: [5]
inactive: all other assays above

CC(C)(c1ccccc1)c1ccc(O)c(C(C)(C)c2ccccc2)c1
active: [20] 7.22 µM | [1] 13.6 µM | [2] 8.48 µM | [3] 12 µM | [4] 22.7 µM | [5] 16.8 µM | [6] 14.3 µM | [7] 16.2 µM | [8] 29.3 µM | [9] 26.4 µM | [10] 14.7 µM | [11] 28.5 µM | [12] 25.8 µM | [13] 25.3 µM | [14] 28.2 µM | [16] 7.92 µM | [17] 29.4 µM | [18] 23.6 µM | [19] 26.8 µM

O=C1C2(Cl)C3(Cl)C4(Cl)C(Cl)(Cl)C5(Cl)C3(Cl)C1(Cl)C5(Cl)C24Cl (stereo not given)
active: [20] 5.18 µM | [1] 7.65 µM | [2] 8.36 µM | [3] 7.91 µM | [4] 9.37 µM | [5] 5.28 µM | [6] 8.29 µM | [7] 5.32 µM | [8] 6.12 µM | [9] 33.5 µM | [10] 3 µM | [11] 35.6 µM | [12] 14.9 µM | [13] 26.6 µM | [14] 10.5 µM | [15] 31.3 µM | [16] 6.61 µM | [17] 34.2 µM | [18] 23.3 µM | [19] 24 µM

CC(C)CCCCCCOC(=O)c1ccccc1C(=O)OCCCCCCC(C)C
inactive: all assays above

ClC1=C(Cl)[C@]2(Cl)[C@H]3[C@H]([C@H]4C=C[C@H]3C4)[C@@]1(Cl)C2(Cl)Cl
active: [20] 2.01 µM | [1] 13.1 µM | [2] 7.9 µM | [5] 3.12 µM | [6] 3.97 µM | [12] 5.83 µM | [16] 8.26 µM
not listed: [3]
inactive: all other assays above

CCCCCCCCC(=O)NCc1ccc(O)c(OC)c1
active: [3] 20 µM | [6] 20 µM | [12] 32.3 µM | [16] 20 µM
inactive: all other assays above

CC(=O)OC(c1ccccc1)C(Cl)(Cl)Cl (stereo not given)
not listed: [5]
inactive: all other assays above

— PubChem BioAssay (EPA / NIEHS)
